Compound activity: PubChem BioAssay, several laboratories
CYP2C19 activ = human CYP2C19 activators, primary screen, biochemical, luminescence | Cytochrome P450 2C19 (Homo sapiens), P33261 | recombinant CYP2C19, luciferin-H EGE luminescence; active compounds read high; 0 = fully inhibited enzyme, 1 = untreated enzyme | activation factor at 5 µM | 96,000 tested, under 10 active | AID 1025, 2008;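 active means activation factor of at least 2 at 5 µM in the primary screen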
Target sequence (P33261 whole entry, looked up): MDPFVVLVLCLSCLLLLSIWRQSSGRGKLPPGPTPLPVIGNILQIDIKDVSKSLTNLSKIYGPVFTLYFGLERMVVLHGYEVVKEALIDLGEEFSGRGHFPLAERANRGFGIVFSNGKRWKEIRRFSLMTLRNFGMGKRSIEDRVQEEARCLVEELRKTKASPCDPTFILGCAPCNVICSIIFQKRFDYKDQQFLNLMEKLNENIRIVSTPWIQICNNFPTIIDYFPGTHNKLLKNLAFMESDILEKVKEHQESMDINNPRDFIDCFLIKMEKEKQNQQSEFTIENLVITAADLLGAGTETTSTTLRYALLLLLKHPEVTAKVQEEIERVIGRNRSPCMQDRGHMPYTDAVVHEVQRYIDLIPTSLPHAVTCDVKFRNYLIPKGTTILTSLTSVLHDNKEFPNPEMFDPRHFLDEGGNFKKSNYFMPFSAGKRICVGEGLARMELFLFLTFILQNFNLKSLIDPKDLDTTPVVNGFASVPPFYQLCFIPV
CYP2C9 activ = human CYP2C9 activators, primary screen, biochemical, luminescence | recombinant CYP2C9, luciferin-H conversion; active compounds read high; factor 1 = untreated enzyme, 0 = blocked | activation factor at 5 µM | 1.4% of 96,000 active | AID 1024, 2008;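 active means activation factor of 2 or more for CYP2C9 at a 5 µM dose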
MRP reversal = reversal of MRP1-mediated doxorubicin resistance, primary screen, H69AR cells, doxorubicin co-treatment | 0.04% of 85,000 active | H69AR cells + 2 uM doxorubicin, CellTiter-Glo, 72 h | differential viability (reversal), % at 10 µM;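 active means viability drop by adding the cancer drug above about 55%, with treated viability meeting a 40% cutoff, limit read from the data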;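 further: larger differential means the compound sensitizes cells more to doxorubicin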
CYP2C9 inhib = blockers of cytochrome P450 2C9 activity – biochemical, luminescence, ADME assay, primary screen. P11712. CYP2C9 Supersomes, luciferin-H conversion. inhibition, % at 5 µM. 20% of 96,000 active. AID 777, 2007;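 active means blocking of liver enzyme CYP2C9 beyond about 50% at 5 µM, limit read from the data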
CYP2C19 inh = blockers of cytochrome P450 2C19 activity – biochemical, luminescence, ADME assay, primary screen | CYP2C19 Supersomes, luciferin-H EGE luminescence, 30 min | 21% of 96,000 active | inhibition, % at 5 µM | AID 778, 2007 | P33261;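 active means CYP2C19 inhibition above a set limit at 5 µM in the primary screen, cut at about 50% in these data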
MRP1 act = H69AR viability gain despite doxorubicin, primary screen, MRP-1 activator project, H69AR cells, CellTiter-Glo. viability rescue. viability increase, % at 10 µM. 0.61% of 140,000 active. AID 799, 2007;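 active means viability gain under doxorubicin at or above a set limit, the compound median plus 3 SD, cut at about 4.7% in these data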;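 further: MRP-1 overexpressing cells given doxorubicin 25 µM after compound pretreatment; 18-22 h compound pretreatment then 72 h with doxorubicin before readout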
Hits are given with their value; . = inactive; / = no result shown. In the library only some 21% were active in any assay of this set; here they are far more common.

SMILES	CYP2C19 activ	CYP2C9 activ	MRP reversal	CYP2C9 inhib	CYP2C19 inh	MRP1 act
CC1(C(=O)OCC(=O)c2c[nH]c3ccccc23)CC1(Cl)Cl (stereo unspecified)	.	.	/	85	97	.
CCOC(=O)Cn1c(CN(Cc2ccccc2)Cc2ccccc2)nc2c1c(=O)n(C)c(=O)n2C	.	.	.	99	83	.
CCCn1c(NCc2ccc3c(c2)OCO3)nc2ccccc21	.	.	.	.	59	.
Cc1ccc2nc(-c3ccc(NC(=O)CN(c4ccccc4C)S(C)(=O)=O)cc3)sc2c1	.	.	/	.	92	.
CSc1ccc(-c2nnn(Cc3ccc(Br)cc3)n2)cc1	.	.	.	.	75	.
Cc1c(NS(=O)(=O)c2ccccc2)cc(Cl)c(O)c1C	.	2.5	.	.	99.1	.
Cc1cc(C)c(Cn2c(=O)n(CCCC(=O)NCc3ccco3)c(=O)c3ccccc32)c(C)c1	/	/	.	/	/	/
CC1(c2ccc3noc(-c4ccccc4)c3c2)OCCO1	.	.	.	.	50	.
COCC(C)n1c(C)cc(C(=O)CSc2nnc(Nc3ccccc3F)s2)c1C (stereo unspecified)	.	.	.	.	70	.
CCOc1ccc(NC(=S)N(Cc2ccc(N(C)C)cc2)Cc2ccco2)cc1	.	.	/	62.7	.	.
Cc1ccc(SCC(=O)Nc2cccc(NC(=O)c3ccco3)c2)cc1	.	.	/	72	.	.
Cn1c(=O)[nH]c(=O)c2c1nc(N1CCN(Cc3ccccc3)CC1)n2CCCc1ccccc1	.	.	.	.	88	.
CCn1cc(C(=O)N=c2sc3ccccc3n2C)c(=O)c2ccc(C)nc21	/	/	.	/	/	/
CC1Cc2nc(SCC(=O)Nc3ccc4c(c3)OCO4)n(CCc3ccccc3)c(=O)c2S1 (stereo unspecified)	.	.	.	85	.	.
CCOC(=O)C(C)Oc1ccc(C2NC(=O)NC(C)=C2C(C)=O)cc1Br (stereo unspecified)	.	.	.	72	.	.
O=C(Cc1ccccc1)NNC(=O)c1cnccn1	/	/	/	/	/	.
Cc1ccc2cc(CN(Cc3cccs3)Cc3nnnn3CC3CCCO3)c(=O)[nH]c2c1C (stereo unspecified)	.	.	.	.	56	.
CCCCCCNS(=O)(=O)c1nc2nc(C)cc(C)n2n1	.	.	.	.	.	.
Cc1cccc(CN(CC(=O)N/N=C/c2cccs2)S(=O)(=O)c2ccc(Cl)cc2)c1	.	.	/	69.9	74.4	.
Cc1cc(C(=O)c2ccccc2)nc2ccccc12	.	3.2	/	.	68.0	.
CCCC1(C(=O)OCC)NC(c2ccc(N(C)C)cc2)C2C(=O)N(c3ccccc3)C(=O)C21 (stereo unspecified)	/	/	.	/	/	.
Cc1cccc(C)c1-n1c(SCC(=O)NCc2ccco2)nc2ccccc2c1=O	.	.	.	.	.	.
Cc1nn(Cc2ccc(Cl)cc2)c(C)c1NC(=O)c1noc2c1CCc1ccccc1-2	.	.	.	.	.	.
COc1ccc(NC(=O)CN2CCC(C(N)=O)CC2)cc1	.	.	/	.	.	.
Cc1cccc(N2CCN(C(=O)COc3cc(=O)n(C)c4ccccc34)CC2)c1C	.	.	.	.	51.3	.
SMILES	CYP2C19 activ	CYP2C9 activ	MRP reversal	CYP2C9 inhib	CYP2C19 inh	MRP1 act
COC(=O)CCN(C(=O)c1cc(OC)c(OC)c(OC)c1)c1ccccn1	.	.	.	.	.	.
CCOC(=O)C1CCN(C(=O)COc2ccc(S(=O)(=O)NC(C)C)cc2Cl)CC1	/	/	/	/	/	.
CCOC(=O)N1CCN(C(=O)C(NC(=O)c2ccc(CC)cc2)C(C)C)CC1 (stereo unspecified)	.	.	.	.	.	.
CCc1c(C(=O)N2CCN(c3ccccc3F)CC2)[nH]c(C)c1C(C)=O	.	.	.	.	.	.
O=C1CC(N2CCN(c3ccc(F)cc3)CC2)C(=O)N1Cc1ccc(N2CCCC2=O)cc1 (stereo unspecified)	.	.	.	.	.	.
COc1ccc(OC)c(NC(=O)c2cc(-c3cc(Cl)ccc3O)n[nH]2)c1	.	2.4	.	.	.	.
C/C(=N/NC(=O)CNC(=O)COc1ccccc1)c1ccco1	/	/	/	/	/	.
Cc1ccc(OCC(=O)Nc2ccc(C)c(S(=O)(=O)N3CCCCC3)c2)c([N+](=O)[O-])n1	/	/	/	/	/	.
CCNC(=O)/C(=C\C=C\c1ccccc1)NC(=O)c1ccc(Br)o1	/	/	/	/	/	.
COC(=O)Cc1c(O)ccn(Cc2cccc3ccccc23)c1=O	.	.	/	.	64	.
COC(=O)c1sc(NC(=O)COc2ccccc2OC)nc1C	.	.	.	67.1	.	.
O=C(Cc1cccs1)Nc1nc2c(ccc3ccccc32)s1	.	.	/	63.7	.	.
CC(C)Cn1c(/C=C/c2ccco2)nc2ccccc21	/	/	/	/	/	.
CC(=O)Nc1cc(S(=O)(=O)Nc2ccccc2)c(C)cc1C	.	.	/	.	.	.
O=C(c1ccccc1)N(Cc1cccnc1)C1(C(=O)Nc2ccccc2)CCCCC1	/	/	/	/	/	.
Cc1cccc(N(CC(=O)N/N=C/c2ccc(OCC(=O)NCc3ccco3)cc2)S(C)(=O)=O)c1C	.	.	/	96	77	.
CC(C)OCCCn1c(=N)c(C(N)=S)cc2c(=O)n3ccccc3nc21	.	.	.	.	79	.
COc1ccc(OC)c(NS(=O)(=O)c2ccc(NC(C)=O)cc2)c1	.	.	.	.	99.9	.
NC(CC(=O)O)c1ccc(Br)cc1 (stereo unspecified)	/	/	/	/	/	.
Cc1ccc(C)c(N2CCN(C(=O)CCCOc3cc(=O)n(C)c4ccccc34)CC2)c1	.	.	.	90.3	94.3	.
CN1CCN(C(=O)c2cccc(S(=O)(=O)N3CCCCC3)c2)CC1	.	.	.	.	.	.
CN1CCC(N(C)C(=O)c2ccccc2Nc2ccc(SC(F)F)cc2)CC1	.	.	.	.	.	.
COc1ccc(C)cc1S(=O)(=O)N(C)CC(=O)N1CCCCC1	/	/	.	/	/	.
